Measurements published in the supplement of paper PMC10849652.
The full data set covers some 8,800 targets. This sample favours those with a hit. About 0.5% of all pairs of compound and target were hits.

Tests used:
Experiment in all cases: log2 fold change, soluble protein after heating vs DMSO (PISA); higher = thermal stabilisation; K562 lysate, 10 uM; active = over 0.2 and 3.5 SD of the protein, either way, in both replicates (recomputed)
lapatinib = compound: CS(=O)(=O)CCNCc1ccc(-c2ccc3ncnc(Nc4ccc(OCc5cccc(F)c5)c(Cl)c4)c3c2)o1 [lapatinib]
Outline: (§1)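 Thermal stability, expressed as log-two fold change relative to solvent controls, is given from duplicates. Crude K562 extract in PBS pH 7.4 with 1 mM MgCl2, at 1 mg/mL protein, was treated with 10 μM compound for 30 min and heated in aliquots for 3 min across 48°C-58°C. After pooling, adjustment to 0.5% NP-40 at 4°C and centrifugation at 21,000xg for 90 min, supernatant protein was measured by TMTpro 16plex LC-MS/MS with channel sums equalised.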

pictilisib = compound: CS(=O)(=O)N1CCN(Cc2cc3nc(-c4cccc5[nH]ncc45)nc(N4CCOCC4)c3s2)CC1 [pictilisib]
Outline: as §1

[1] = compound: C[C@H](C1=CC=C(C=C1)C(=O)NC2=C3C=CNC3=NC=C2)N
Outline: as §1

duvelisib = compound: C[C@H](Nc1ncnc2nc[nH]c12)c1cc2cccc(Cl)c2c(=O)n1-c1ccccc1 [duvelisib]
Outline: as §1

gandotinib = compound: Cc1cc(Nc2cc(CN3CCOCC3)c3nc(C)c(Cc4ccc(Cl)cc4F)n3n2)n[nH]1 [gandotinib]
Outline: as §1

tozasertib = compound: Cc1cc(Nc2cc(N3CCN(C)CC3)nc(Sc3ccc(NC(=O)C4CC4)cc3)n2)n[nH]1 [tozasertib]
Outline: as §1

doramapimod = compound: Cc1ccc(-n2nc(C(C)(C)C)cc2NC(=O)Nc2ccc(OCCN3CCOCC3)c3ccccc23)cc1 [doramapimod]
Outline: as §1

bafetinib = compound: Cc1ccc(NC(=O)c2ccc(CN3CC[C@H](N(C)C)C3)c(C(F)(F)F)c2)cc1Nc1nccc(-c2cncnc2)n1 [bafetinib]
Outline: as §1

[2] = compound: Cc1cccc(CC(=O)N2CCc3c2ccc(-c2cn(C)c4ncnc(N)c24)c3F)n1
Outline: as §1

nilotinib = compound: Cc1cn(-c2cc(NC(=O)c3ccc(C)c(Nc4nccc(-c5cccnc5)n4)c3)cc(C(F)(F)F)c2)cn1 [nilotinib]
Outline: as §1

[3] = compound: Cc1nc(Nc2n[nH]c3c2CN(C(=O)N[C@H](CN(C)C)c2ccccc2)C3(C)C)c2sccc2n1
Outline: as §1

dasatinib = compound: Cc1nc(Nc2ncc(C(=O)Nc3c(C)cccc3Cl)s2)cc(N2CCN(CCO)CC2)n1 [dasatinib]
Outline: as §1

[4] = compound: Cc1ncc(-c2ccnc(Nc3ccc(S(C)(=O)=O)cc3)n2)n1C(C)C
Outline: as §1

[5] = compound: Cn1cc(-c2ccc3c(c2)CCN3C(=O)Cc2cccc(C(F)(F)F)c2)c2c(N)ncnc21
Outline: as §1

quisinostat = compound: Cn1cc(CNCC2CCN(c3ncc(C(=O)NO)cn3)CC2)c2ccccc21 [quisinostat]
Outline: as §1

tipifarnib = compound: Cn1cncc1[C@@](N)(c1ccc(Cl)cc1)c1ccc2c(c1)c(-c1cccc(Cl)c1)cc(=O)n2C [tipifarnib]
Outline: as §1

[6] = compound: NC(=O)Nc1cc(-c2cccc(F)c2)sc1C(=O)N[C@H]1CCCNC1
Outline: as §1

[7] = compound: NC(=O)c1cnc(N[C@@H]2CCCC[C@@H]2N)nc1Nc1cccc(-n2nccn2)c1
Outline: as §1

[8] = compound: NC1(c2ccc(-c3nc4ccn5c(=O)[nH]nc5c4cc3-c3ccccc3)cc2)CCC1
Outline: as §1

crizotinib = compound: C[C@@H](Oc1cc(-c2cnn(C3CCNCC3)c2)cnc1N)c1c(Cl)ccc(F)c1Cl [crizotinib]
Outline: as §1

Measured: log2 fold change

CAMK2B (UniProt Q13554)
Chain of UniProt Q13554 (Q13554 whole entry, looked up): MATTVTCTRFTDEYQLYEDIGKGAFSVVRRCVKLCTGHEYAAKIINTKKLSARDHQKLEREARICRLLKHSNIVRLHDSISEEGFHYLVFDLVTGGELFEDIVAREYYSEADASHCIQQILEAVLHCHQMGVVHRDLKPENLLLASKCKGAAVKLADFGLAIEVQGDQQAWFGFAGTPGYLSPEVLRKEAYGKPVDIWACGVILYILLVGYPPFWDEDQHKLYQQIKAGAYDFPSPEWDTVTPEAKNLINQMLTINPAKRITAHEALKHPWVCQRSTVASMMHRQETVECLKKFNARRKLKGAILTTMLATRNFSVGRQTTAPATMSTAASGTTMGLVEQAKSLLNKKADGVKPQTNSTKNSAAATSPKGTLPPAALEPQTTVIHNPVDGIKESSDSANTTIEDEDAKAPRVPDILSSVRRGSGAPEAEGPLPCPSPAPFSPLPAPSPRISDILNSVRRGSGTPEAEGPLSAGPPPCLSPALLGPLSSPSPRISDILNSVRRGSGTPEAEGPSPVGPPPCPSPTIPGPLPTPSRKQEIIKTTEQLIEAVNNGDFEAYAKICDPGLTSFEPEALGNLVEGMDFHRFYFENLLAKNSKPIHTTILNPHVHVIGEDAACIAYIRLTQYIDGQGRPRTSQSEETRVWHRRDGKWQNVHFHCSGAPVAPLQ
inactive: lapatinib 0.024 | pictilisib 0.053 | [1] -0.045 | duvelisib -0.011 | gandotinib 0.072 | tozasertib -0.046 | doramapimod -0.03 | bafetinib 0.003 | [2] 0.055 | nilotinib -0.026 | dasatinib -0.055 | [4] 0.026 | [5] 0.023 | quisinostat -0.205 | tipifarnib -0.035 | [6] 0.295 | [7] 0.089 | [8] -0.045
active: [3] 0.399

BTRC (UniProt Q9Y297)
Chain of UniProt Q9Y297 (Q9Y297 whole entry, looked up): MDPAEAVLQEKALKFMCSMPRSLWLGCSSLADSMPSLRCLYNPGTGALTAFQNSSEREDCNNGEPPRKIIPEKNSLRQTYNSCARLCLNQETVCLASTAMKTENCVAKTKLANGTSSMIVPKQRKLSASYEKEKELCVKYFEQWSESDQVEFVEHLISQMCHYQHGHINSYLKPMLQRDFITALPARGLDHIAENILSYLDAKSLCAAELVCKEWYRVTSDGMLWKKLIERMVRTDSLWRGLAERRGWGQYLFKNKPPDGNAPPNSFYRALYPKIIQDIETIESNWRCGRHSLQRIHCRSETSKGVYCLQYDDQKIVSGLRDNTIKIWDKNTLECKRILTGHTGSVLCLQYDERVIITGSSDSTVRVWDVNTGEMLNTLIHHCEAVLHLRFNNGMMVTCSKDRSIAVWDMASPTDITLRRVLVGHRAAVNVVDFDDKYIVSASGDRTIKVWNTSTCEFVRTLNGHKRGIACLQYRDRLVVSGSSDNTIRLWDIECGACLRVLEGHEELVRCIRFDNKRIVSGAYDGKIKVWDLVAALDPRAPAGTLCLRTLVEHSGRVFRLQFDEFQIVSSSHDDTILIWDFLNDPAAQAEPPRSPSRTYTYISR
inactive: lapatinib 0.01 | pictilisib -0.008 | [1] 0.018 | gandotinib 0.073 | tozasertib -0.01 | bafetinib -0.027 | [2] 0.065 | nilotinib 0.006 | [3] 0.02 | [4] -0.003 | tipifarnib 0.02 | [7] 0.059 | [8] 0.031

CASP9 (UniProt P55211)
inactive: lapatinib 0.003 | pictilisib 0.011 | crizotinib -0.047 | [1] -0.036 | duvelisib 0.036 | gandotinib -0.027 | tozasertib 0.017 | doramapimod 0.009 | bafetinib -0.069 | [2] 0.082 | nilotinib -0.004 | [3] 0.006 | dasatinib -0.055 | [4] -0.012 | [5] -0.013 | quisinostat -0.056 | tipifarnib 0.005 | [6] 0.056 | [7] -0.011 | [8] 0.007

CDK8 (UniProt P49336)
Chain of UniProt P49336 (P49336 whole entry, looked up): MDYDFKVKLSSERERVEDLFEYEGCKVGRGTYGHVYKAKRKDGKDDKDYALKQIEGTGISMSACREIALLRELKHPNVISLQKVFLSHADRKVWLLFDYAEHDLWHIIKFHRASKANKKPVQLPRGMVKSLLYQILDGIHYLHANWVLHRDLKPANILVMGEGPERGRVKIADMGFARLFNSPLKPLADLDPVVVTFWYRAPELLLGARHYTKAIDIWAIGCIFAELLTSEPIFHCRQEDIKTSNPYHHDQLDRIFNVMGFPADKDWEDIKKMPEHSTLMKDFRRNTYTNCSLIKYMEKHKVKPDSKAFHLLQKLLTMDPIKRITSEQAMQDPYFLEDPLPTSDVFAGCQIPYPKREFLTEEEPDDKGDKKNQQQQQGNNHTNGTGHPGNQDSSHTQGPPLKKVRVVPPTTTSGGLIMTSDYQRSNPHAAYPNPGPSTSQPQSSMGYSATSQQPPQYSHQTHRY
inactive: lapatinib -0.035 | pictilisib -0.033 | crizotinib -0.032 | [1] 0.129 | duvelisib -0.075 | gandotinib -0.065 | doramapimod 0.322 | bafetinib -0.043 | [2] 0.119 | nilotinib -0.025 | [3] -0.037 | dasatinib -0.054 | [4] 0.119 | [5] -0.032 | quisinostat -0.05 | tipifarnib -0.209 | [6] 0.018 | [7] -0.006 | [8] -0.033

ATF7IP2 (UniProt Q5U623)
Chain of UniProt Q5U623 (Q5U623 whole entry, looked up): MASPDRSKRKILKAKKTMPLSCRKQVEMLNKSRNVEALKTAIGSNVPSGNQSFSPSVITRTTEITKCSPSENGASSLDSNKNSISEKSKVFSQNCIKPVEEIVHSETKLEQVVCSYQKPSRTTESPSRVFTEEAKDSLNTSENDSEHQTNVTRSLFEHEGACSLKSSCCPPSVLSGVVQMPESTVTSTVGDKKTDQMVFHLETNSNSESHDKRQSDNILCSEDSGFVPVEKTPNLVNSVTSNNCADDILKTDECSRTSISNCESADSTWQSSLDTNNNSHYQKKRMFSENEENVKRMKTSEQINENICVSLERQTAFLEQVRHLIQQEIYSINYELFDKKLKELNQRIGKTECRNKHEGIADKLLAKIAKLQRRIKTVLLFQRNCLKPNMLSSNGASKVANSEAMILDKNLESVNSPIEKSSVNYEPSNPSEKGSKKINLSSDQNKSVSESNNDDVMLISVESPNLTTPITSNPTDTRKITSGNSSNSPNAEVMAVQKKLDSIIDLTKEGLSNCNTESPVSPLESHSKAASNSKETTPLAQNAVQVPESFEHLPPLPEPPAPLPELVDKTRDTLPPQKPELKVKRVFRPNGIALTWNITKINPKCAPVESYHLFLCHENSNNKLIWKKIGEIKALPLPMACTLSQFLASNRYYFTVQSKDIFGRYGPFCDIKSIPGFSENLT
inactive: lapatinib -0.03 | pictilisib 0.05 | crizotinib -0.215 | [1] 0.05 | gandotinib 0.027 | doramapimod 0.073 | bafetinib -0.023 | [2] -0.155 | nilotinib -0.003 | [3] 0.008 | [4] -0.089 | tipifarnib -0.064 | [6] 0.001 | [7] 0.036 | [8] -0.127
active: quisinostat -0.336

CDAN1 (UniProt Q8IWY9)
Chain of UniProt Q8IWY9 (Q8IWY9 whole entry, looked up): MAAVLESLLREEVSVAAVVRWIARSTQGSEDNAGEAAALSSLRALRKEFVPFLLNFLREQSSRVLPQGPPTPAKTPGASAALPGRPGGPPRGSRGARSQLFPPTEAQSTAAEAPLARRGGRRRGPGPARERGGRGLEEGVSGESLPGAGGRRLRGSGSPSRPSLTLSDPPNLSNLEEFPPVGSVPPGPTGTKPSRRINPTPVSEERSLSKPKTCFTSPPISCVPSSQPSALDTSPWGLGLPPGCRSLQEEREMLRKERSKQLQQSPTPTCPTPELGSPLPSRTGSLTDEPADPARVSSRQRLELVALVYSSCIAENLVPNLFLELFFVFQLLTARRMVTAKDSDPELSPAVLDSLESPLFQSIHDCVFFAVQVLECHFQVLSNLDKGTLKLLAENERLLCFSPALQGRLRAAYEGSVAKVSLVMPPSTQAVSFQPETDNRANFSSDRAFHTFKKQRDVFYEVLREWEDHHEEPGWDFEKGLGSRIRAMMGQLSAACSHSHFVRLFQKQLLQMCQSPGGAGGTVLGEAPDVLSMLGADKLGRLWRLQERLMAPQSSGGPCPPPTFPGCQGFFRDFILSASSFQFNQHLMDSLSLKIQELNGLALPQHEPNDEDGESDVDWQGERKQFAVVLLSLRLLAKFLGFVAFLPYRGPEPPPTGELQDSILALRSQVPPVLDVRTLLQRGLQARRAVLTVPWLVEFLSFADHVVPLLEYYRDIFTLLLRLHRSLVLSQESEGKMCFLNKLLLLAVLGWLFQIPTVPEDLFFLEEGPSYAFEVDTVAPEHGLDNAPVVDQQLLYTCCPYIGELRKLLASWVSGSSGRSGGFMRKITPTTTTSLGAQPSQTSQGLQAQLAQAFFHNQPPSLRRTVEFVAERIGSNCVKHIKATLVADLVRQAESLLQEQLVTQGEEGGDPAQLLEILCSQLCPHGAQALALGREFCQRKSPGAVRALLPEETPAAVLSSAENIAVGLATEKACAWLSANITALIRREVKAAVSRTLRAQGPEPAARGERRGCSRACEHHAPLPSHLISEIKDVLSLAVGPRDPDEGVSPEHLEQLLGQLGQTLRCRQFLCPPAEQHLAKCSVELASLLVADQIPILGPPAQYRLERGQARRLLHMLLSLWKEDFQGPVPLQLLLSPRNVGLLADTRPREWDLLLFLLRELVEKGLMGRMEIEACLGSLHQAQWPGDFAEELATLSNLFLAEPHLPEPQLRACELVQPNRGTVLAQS
inactive: lapatinib 0.009 | pictilisib -0.05 | crizotinib -0.038 | [1] 0 | duvelisib 0.026 | gandotinib -0.073 | tozasertib 0.068 | doramapimod -0.021 | bafetinib -0.056 | [2] 0.051 | nilotinib -0.029 | [3] 0.022 | dasatinib -0.055 | [4] -0.014 | [5] -0.037 | quisinostat -0.09 | tipifarnib -0.026 | [6] 0.066 | [7] 0.017 | [8] -0.032

ATP11A (UniProt P98196)
Chain of UniProt P98196 (P98196 whole entry, looked up): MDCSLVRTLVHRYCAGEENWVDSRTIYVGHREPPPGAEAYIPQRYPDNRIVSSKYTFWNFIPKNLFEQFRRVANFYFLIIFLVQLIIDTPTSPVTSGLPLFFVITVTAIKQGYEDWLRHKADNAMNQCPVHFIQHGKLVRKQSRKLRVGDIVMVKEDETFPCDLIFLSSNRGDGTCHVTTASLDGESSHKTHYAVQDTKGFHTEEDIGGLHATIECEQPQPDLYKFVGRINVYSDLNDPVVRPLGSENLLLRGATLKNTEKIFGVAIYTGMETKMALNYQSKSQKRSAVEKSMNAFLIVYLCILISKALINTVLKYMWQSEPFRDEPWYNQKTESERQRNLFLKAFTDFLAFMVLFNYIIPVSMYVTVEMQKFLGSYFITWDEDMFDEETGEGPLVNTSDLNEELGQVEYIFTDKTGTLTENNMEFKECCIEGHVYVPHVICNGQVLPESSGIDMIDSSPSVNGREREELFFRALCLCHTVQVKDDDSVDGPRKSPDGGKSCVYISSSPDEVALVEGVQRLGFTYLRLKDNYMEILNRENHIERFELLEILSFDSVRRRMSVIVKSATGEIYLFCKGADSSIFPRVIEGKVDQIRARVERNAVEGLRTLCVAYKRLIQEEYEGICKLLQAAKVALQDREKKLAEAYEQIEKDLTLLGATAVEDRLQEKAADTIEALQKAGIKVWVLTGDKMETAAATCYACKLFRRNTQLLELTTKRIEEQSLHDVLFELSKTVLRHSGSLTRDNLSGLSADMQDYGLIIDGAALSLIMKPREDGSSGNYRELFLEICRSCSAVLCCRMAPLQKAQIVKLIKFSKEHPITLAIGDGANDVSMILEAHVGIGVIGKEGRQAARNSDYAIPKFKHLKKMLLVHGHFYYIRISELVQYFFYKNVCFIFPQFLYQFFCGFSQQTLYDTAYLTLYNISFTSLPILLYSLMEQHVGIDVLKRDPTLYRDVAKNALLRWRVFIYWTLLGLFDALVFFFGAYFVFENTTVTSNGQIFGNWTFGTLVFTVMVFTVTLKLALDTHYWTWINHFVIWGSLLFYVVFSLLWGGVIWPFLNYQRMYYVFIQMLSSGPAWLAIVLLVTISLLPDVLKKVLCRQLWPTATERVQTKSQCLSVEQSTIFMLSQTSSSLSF
inactive: lapatinib -0.118 | pictilisib -0.087 | crizotinib -0.005 | [1] -0.108 | duvelisib 0.081 | gandotinib 0.017 | tozasertib 0.009 | doramapimod -0.07 | bafetinib -0.05 | [2] 0.1 | nilotinib -0.046 | [3] -0.053 | dasatinib 0.018 | [4] 0.011 | [5] 0.035 | quisinostat 0.002 | tipifarnib 0.019 | [6] 0.043 | [7] -0.045 | [8] -0.012

CDK2 (UniProt P24941)
active: gandotinib 0.403
inactive: lapatinib -0.026 | pictilisib 0.028 | crizotinib 0 | duvelisib -0.026 | tozasertib 0.008 | doramapimod 0.004 | bafetinib 0.042 | [2] -0.001 | nilotinib -0.01 | dasatinib 0.018 | [5] 0.01 | quisinostat -0.077 | tipifarnib 0.011 | [6] 0.005 | [7] 0.067 | [8] -0.012
